From PubChem BioAssay (Tox21)
“And” between values parts separate entries of the source, which are not always exact repeats. Equal entries are not always repeated. Results filed as inconclusive are left out. The source holds several records for some structures; these can differ, active in one and inactive in another. The source made the active and inactive calls. Unless noted, the call rests on the fitted dose curve; in most records, active means well fitted curve in the direction sought with a large enough effect in the repeat runs; inconclusive means weak or mixed curves; inactive means no such curve, though single readings can be large; an effect the other way counts as inactive or inconclusive.

How the values were obtained:
[1] = qHTS assay to identify small molecule agonists of the estrogen receptor alpha (ER-alpha) signaling pathway in the presence of an antagonist - cell viability counter screen (AID 1259386);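 further: series mostly up to about 92 µM; cells exposed to compounds for 22 h at 37 °C before the viability read; nearly all actives have a fitted effect of over 30% in size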
In short: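 Cytotoxicity was measured in parallel with the ERE-luciferase agonist screen, in the same wells. The cells were VM7Luc4E2, which endogenously express ER-alpha, and treatment was with compounds plus 10.0nM ICI-182,780 for 22hr.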

[2] = biological target: Progesterone receptor (Homo sapiens) (UniProt P06401); assay: qHTS assay to identify small molecule agonists of the progesterone receptor (PR) signaling pathway (AID 1346784; calls by dose curve; further: nearly all actives have a fitted effect of over 30% in size; further: potency means the concentration at half of the fitted maximal effect)
In short: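 HEK 293T PR-UAS-bla reporter cells, 2% charcoal-stripped FBS; 6 hr settle at 37C/5% CO2, compound (DMSO) 16 hr, LiveBLAzer B/G FRET substrate 2 hr RT, fluorescence intensity read.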

[3] = biological target: Progesterone receptor (Homo sapiens) (UniProt P06401); assay: qHTS assay to identify small molecule antagonists of the progesterone receptor (PR) signaling pathway (AID 1346795; active means well fitted inhibition curve with a large enough effect in the signal ratio in the repeat runs, not every such curve was filed as active; the % refers to the signal ratio)
In short: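 Beta-lactamase reporter, HEK293T PR-UAS-bla line; 2% charcoal-stripped FBS; 6 hr pre-incubation, 37C/5% CO2. Compound + R5020 1 nM final, 16 hr. LiveBLAzer B/G FRET substrate, 2 hr RT; fluorescence intensity read.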

[4] = qHTS assay to identify small molecule antagonists of the progesterone receptor (PR) signaling pathway - cell viability counter screen (AID 1346798); further: series mostly up to about 92 µM; nearly all actives have a fitted effect of over 50% in size
In short: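 Luminescence readout (CellTiter-Glo, 30 min, RT) of viability in PR-UAS-bla HEK293T cells exposed to compound and R5020 agonist for 16 hr at 37C, 5% CO2; run in the same wells as the beta-lactamase reporter read.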

[5] = qHTS assay to identify small molecule agonists of the progesterone receptor (PR) signaling pathway - cell viability counter screen (AID 1346799; calls by dose curve; further: nearly all actives have a fitted effect of over 45% in size)
In short: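 HEK293T PR-UAS-bla, 3,000 cells/well, 2% charcoal-stripped FBS; 6 h settle, compound 16 h at 37C/5% CO2; LiveBLAzer 2 h RT, then CellTiter-Glo 30 min RT, luminescence read.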

[6] = qHTS assay to identify small molecule antagonists of the TGF-beta/Smad signaling pathway - cell viability counter screen (AID 1346824); further: nearly all actives have a fitted effect of over 50% in size
In short: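 Cytotoxicity counter-screen run in the same wells as the beta-lactamase Smad reporter read: CellTiter-Glo luminescence after 30 min at room temperature. HEK 293T SBE-bla cells had 5 hr compound exposure at 37 C with TGF-beta1 (0.25 ng/mL stock).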

[7] = qHTS assay to identify small molecule agonists of the TGF-beta/Smad signaling pathway - cell viability counter screen (AID 1346829); further: top concentration of the series differs between compounds; nearly all actives have a fitted effect of over 45% in size
In short: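 HEK 293T SBE-bla line, 5 hr compound exposure at 37 C, multiplexed CellTiter-Glo viability read by luminescence.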

[8] = qHTS assay to identify small molecule agonists of the TGF-beta/Smad signaling pathway (AID 1346859; active means well fitted activation curve with a large enough effect in the signal ratio in the repeat runs, not every such curve was filed as active; the % refers to the signal ratio; further: series mostly up to about 77 µM)
In short: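 Read-out: fluorescence at 460 and 530 nm (405 nm excitation) after a 2 hr room-temperature incubation with beta-lactamase FRET substrate. SBE-bla HEK 293T cells had been treated with test compounds for 5 hr at 37 C.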

[9] = biological target: Thyrotropin-releasing hormone receptor (Homo sapiens) (UniProt P34981); assay: qHTS assay to identify small molecule antagonists of the thyrotropin-releasing hormone receptor (TRHR) signaling pathway (AID 1346877; active means well fitted inhibition curve with a large enough effect in the repeat runs, not every such curve was filed as active; further: series mostly up to about 51 µM)
In short: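 Antagonism is measured as suppression of the calcium response to 1 nM TRH in TRHR-HEK293 cells that have been dye-loaded for 2 h at 37 °C after overnight plating. Each compound is tested at 15 concentrations in triplicate.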

[10] = biological target: Thyrotropin-releasing hormone receptor (Homo sapiens) (UniProt P34981); assay: qHTS assay to identify small molecule agonists of the thyrotropin-releasing hormone receptor (TRHR) signaling pathway (AID 1346891; calls by dose curve;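 further: HEK293 cells expressing TRHR with calcium dye readout; series mostly up to about 58 µM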)
In short: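 HEK293/TRHR cells, 1500 per well, 18 h 37 °C; Ca dye 2 h 37 °C; pin-tool compound addition (agonist mode); kinetic fluorescence 3 min, 1 s reads; 15 concentrations, triplicate.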

[11] = Human pregnane X receptor (PXR) small molecule agonists, qHTS cell viability counter screen (AID 1346977); further: nearly all actives have a fitted effect of over 50% in size
In short: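 Fluorescence read-out (CellTiter-Fluor) of viability in PXR-Luc HepG2 cells, multiplexed with the luciferase agonist read. Compounds in DMSO added after 5hr plating; 24hr total exposure at 37C, 5% CO2.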

[12] = Caspase-3/7 induction in HepG2 cells by small molecules, qHTS assay (AID 1346978); further: nearly all actives have a fitted effect of over 15% in size
In short: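 Caspase-3/7 induction was measured by Caspase-Glo 3/7 luminescence (30 min, room temperature) after a 17 hr compound exposure of wild-type HepG2 cells seeded at 2,000 per well and pre-incubated 5 hr.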

[13] = Caspase-3/7 induction in CHO-K1 cells by small molecules, qHTS cell viability counter screen (AID 1346979); further: nearly all actives have a fitted effect of over 35% in size; further: potency means the concentration at half of the fitted maximal effect
In short: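 CHO-K1 wt, 1,500 cells/well; 5hr pre-incubation 37C/5% CO2; compound pin transfer (DMSO); 16hr exposure; CellTiter-Fluor added, 1hr, fluorescence read.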

[14] = Caspase-3/7 induction in CHO-K1 cells by small molecules, qHTS assay (AID 1346980); further: nearly all actives have a fitted effect of over 15% in size
In short: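 Luminescent Caspase-Glo 3/7 read (30min, room temperature) quantified apoptosis induction. Cells were wild-type CHO-K1, treated with compound for 17hr at 37 C and 5% CO2.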

[15] = Caspase-3/7 induction in HepG2 cells by small molecules, qHTS cell viability counter screen (AID 1346981); further: nearly all actives have a fitted effect of over 30% in size; further: potency means the concentration at half of the fitted maximal effect
In short: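 Cell viability is measured as a cytotoxicity counter screen alongside the Caspase-Glo 3/7 readout in identical wells. Wild-type HepG2 cells are treated with test compounds for 16 hr at 37 C before CellTiter-Fluor addition and a 1-hr incubation.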

[16] = biological target: Nuclear receptor subfamily 1 group I member 2 (Homo sapiens) (UniProt O75469); assay: Human pregnane X receptor (PXR) small molecule agonists, qHTS assay (AID 1346982); further: nearly all actives have a fitted effect of over 35% in size; further: potency means the concentration at half of the fitted maximal effect
In short: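 Cells: HepG2 stably carrying PXR-Luc. Medium held 5% charcoal-stripped FBS. Compounds in DMSO added after 5 hr plating, incubated 24 hr, then luminescence quantified with ONE-Glo.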

[17] = biological target: Nuclear receptor subfamily 1 group I member 2 (Rattus norvegicus) (UniProt Q9R1A7); assay: Rat pregnane X receptor (rPXR) activation by small molecules, qHTS assay (AID 1346983); conditions: rPXR luciferase reporter cells, One-Glo luminescence, 24 h; max activation: stronger effect = higher value; further: nearly all actives have a fitted effect of over 20% in size
In short: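 Luminescent readout (One-Glo luciferase, 30 min room temperature) followed 24 hr compound treatment at 37 C of rPXR cells plated 2,000 per well and preincubated 5hr; qHTS format with compounds delivered in DMSO.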

[18] = biological target: Nuclear receptor subfamily 1 group I member 2 (Homo sapiens) (UniProt O75469); assay: CYP3A4 induction through human pregnane X receptor (PXR) by small molecules, qHTS assay (AID 1346984); further: nearly all actives have a fitted effect of over 40% in size
In short: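 Quantitative HTS in DPX-2 cells, i.e. HepG2 transfected with PXR response element and CYP3A4-promoter luciferase. Compounds in DMSO incubated 24hr at 37C; then P450-Glo CYP3A4 substrate, 3uM final, 3hr; One-Glo luminescence.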

[19] = biological target: Nuclear receptor subfamily 1 group I member 2 (Homo sapiens) (UniProt O75469); assay: Human pregnane X receptor (PXR) activation by small molecules, qHTS assay (AID 1346985); further: nearly all actives have a fitted effect of over 40% in size
In short: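 DPX-2 cells (HepG2 co-transfected with a PXR response element and a CYP3A4-promoter luciferase construct) were seeded at 2,000 per well, rested 5 hr at 37C, then exposed to DMSO-dissolved compounds for 24 hr. Activation was read as luciferase luminescence.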

[20] = biological target: Acetylcholinesterase (Homo sapiens) (UniProt P22303); assay: Acetylcholinesterase (AChE) small molecule antagonists: colormetric cell-based qHTS assay (AID 1347395; calls by dose curve; further: nearly all actives have a fitted effect of over 30% in size; further: potency means the concentration at half of the fitted maximal effect)
In short: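 SH-SY5Y cells; cpd 30 min 37 C; + DTNB/acetylthiocholine, 90 min 37 C; colorimetric thiocholine read; qHTS.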
On the % scale 0 is the no-effect control and ±100 the full control effect.

Sequence of Nuclear receptor subfamily 1 group I member 2 (Homo sapiens) (O75469 whole entry, looked up): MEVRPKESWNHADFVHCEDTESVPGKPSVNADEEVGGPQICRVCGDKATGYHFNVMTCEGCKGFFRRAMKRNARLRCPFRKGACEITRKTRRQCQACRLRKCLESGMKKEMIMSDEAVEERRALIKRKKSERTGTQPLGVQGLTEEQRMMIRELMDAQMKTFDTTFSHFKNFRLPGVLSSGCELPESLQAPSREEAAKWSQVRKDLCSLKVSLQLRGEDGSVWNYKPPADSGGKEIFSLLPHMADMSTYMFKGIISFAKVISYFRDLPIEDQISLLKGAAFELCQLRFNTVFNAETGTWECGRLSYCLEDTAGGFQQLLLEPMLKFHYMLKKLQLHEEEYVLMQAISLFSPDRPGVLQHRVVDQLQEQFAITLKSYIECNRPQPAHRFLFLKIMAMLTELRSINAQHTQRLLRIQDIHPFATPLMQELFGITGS
Sequence of Progesterone receptor (Homo sapiens) (P06401 whole entry, looked up): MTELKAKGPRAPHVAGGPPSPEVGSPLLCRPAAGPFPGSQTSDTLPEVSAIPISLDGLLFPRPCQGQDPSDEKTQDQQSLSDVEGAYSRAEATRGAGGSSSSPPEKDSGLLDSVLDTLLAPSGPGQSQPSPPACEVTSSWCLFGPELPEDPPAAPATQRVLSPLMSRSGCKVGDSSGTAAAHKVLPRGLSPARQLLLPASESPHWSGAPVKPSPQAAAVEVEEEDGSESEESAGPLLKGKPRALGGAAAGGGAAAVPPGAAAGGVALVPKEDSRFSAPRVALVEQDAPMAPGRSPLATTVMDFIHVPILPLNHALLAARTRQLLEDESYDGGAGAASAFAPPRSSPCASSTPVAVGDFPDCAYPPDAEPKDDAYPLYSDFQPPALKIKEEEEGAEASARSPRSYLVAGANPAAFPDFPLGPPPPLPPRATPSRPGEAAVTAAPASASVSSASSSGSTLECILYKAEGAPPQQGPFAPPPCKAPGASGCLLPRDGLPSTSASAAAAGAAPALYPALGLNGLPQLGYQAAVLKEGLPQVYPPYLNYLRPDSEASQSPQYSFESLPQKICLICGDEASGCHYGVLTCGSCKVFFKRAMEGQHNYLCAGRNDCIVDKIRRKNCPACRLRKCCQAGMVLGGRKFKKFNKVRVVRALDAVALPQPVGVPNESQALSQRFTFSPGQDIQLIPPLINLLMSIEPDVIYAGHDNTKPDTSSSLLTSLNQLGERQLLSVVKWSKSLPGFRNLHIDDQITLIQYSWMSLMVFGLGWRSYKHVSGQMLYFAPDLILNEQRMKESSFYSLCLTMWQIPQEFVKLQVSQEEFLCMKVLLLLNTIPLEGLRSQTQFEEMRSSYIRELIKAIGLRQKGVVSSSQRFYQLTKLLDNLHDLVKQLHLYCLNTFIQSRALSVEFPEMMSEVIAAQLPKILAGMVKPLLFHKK
Sequence of Thyrotropin-releasing hormone receptor (Homo sapiens) (P34981 whole entry, looked up): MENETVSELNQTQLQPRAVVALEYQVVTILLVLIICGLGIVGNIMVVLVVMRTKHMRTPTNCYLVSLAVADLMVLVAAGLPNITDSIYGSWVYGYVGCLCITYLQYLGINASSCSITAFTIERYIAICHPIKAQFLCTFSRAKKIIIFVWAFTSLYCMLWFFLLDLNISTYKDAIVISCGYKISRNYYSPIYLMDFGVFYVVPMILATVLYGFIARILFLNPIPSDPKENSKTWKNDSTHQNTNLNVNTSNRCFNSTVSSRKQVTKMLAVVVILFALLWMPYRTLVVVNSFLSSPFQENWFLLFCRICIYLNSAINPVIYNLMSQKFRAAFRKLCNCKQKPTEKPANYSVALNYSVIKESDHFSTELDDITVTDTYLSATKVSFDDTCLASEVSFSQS
Sequence of Nuclear receptor subfamily 1 group I member 2 (Rattus norvegicus) (Q9R1A7 whole entry, looked up): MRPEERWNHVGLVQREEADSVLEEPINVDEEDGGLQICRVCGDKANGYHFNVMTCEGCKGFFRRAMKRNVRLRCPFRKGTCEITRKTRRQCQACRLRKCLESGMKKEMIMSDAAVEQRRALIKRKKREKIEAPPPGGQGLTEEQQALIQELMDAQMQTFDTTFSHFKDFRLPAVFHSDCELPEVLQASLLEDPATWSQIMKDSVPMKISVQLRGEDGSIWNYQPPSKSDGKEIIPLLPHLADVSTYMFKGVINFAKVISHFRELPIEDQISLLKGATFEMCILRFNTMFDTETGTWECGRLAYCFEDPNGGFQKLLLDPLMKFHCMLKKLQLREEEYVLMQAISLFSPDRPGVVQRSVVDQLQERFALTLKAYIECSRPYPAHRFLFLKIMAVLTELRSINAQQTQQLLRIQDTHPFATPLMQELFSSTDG
Sequence of Acetylcholinesterase (Homo sapiens) (P22303 whole entry, looked up): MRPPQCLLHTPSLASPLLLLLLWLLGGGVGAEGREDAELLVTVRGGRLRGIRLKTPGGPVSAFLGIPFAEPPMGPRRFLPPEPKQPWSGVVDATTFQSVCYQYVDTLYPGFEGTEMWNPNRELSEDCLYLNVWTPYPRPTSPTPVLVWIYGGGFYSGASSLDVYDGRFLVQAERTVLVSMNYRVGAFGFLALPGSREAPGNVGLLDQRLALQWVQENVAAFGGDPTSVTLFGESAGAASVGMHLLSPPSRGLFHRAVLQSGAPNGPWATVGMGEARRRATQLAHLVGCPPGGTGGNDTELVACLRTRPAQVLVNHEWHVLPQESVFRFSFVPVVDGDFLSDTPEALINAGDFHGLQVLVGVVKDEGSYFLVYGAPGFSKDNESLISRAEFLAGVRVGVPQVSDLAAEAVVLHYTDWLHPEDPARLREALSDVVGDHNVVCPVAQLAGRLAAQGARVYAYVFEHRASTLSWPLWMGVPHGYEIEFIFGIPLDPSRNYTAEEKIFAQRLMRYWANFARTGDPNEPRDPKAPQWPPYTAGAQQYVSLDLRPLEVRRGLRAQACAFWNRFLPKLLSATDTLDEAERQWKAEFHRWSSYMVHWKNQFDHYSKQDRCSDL

CNCC(O)c1ccc(O)cc1 (configuration not stated)
inactive: Potency [1] | Potency [2] | Potency [3] | Potency [4] | outcome [5] | Potency [6] | Potency [7] | outcome [8] | outcome [9] | outcome [10] | Potency [11] | outcome [12] | Potency [13] | outcome [14] | Potency [15] | Potency [16] | max activation [17] -2.53% | Potency [18] | Potency [19] | Potency [20]

N#CN=C(N)N
inactive: Potency [1] | Potency [2] | Potency [3] | Potency [4] | outcome [5] | Potency [6] | Potency [7] | outcome [8] | outcome [9] | outcome [10] | Potency [11] | outcome [12] | Potency [13] | outcome [14] | Potency [15] | Potency [16] | Potency [20]

Nc1ccc([As](=O)(O)O)cc1
inactive: Potency [1] | Potency [2] | Potency [3] | Potency [4] | outcome [5] | Potency [6] | Potency [7] | outcome [8] | outcome [9] | outcome [10] | Potency [11] | outcome [12] | Potency [13] | outcome [14] | Potency [15] | Potency [16] | max activation [17] -1.25% | Potency [18] | Potency [19] | Potency [20]

CCOC(=O)CC(SP(=O)(OC)OC)C(=O)OCC (configuration not stated)
active: Potency [20] 3.02 µM and 3.56 µM
inactive: Potency [1] | Potency [2] | Potency [3] | Potency [4] | outcome [5] | Potency [6] | Potency [7] | outcome [8] | outcome [9] | outcome [10] | Potency [11] | outcome [12] | Potency [13] | outcome [14] | Potency [15] | Potency [16]

N#Cc1cccc(C#N)c1
inactive: Potency [1] | Potency [2] | Potency [3] | Potency [4] | outcome [5] | Potency [6] | Potency [7] | outcome [8] | outcome [9] | outcome [10] | Potency [11] | outcome [12] | Potency [13] | outcome [14] | Potency [15] | Potency [16] | Potency [20]

N#Cc1ccccn1
inactive: Potency [1] | Potency [2] | Potency [3] | Potency [4] | outcome [5] | Potency [6] | Potency [7] | outcome [8] | outcome [9] | outcome [10] | Potency [11] | outcome [12] | Potency [13] | outcome [14] | Potency [15] | Potency [16] | Potency [20]

O=C(O)Cc1ccccc1
inactive: Potency [1] | Potency [2] | Potency [3] | Potency [4] | outcome [5] | Potency [6] | Potency [7] | outcome [8] | outcome [9] | outcome [10] | Potency [11] | outcome [12] | Potency [13] | outcome [14] | Potency [15] | Potency [16] | Potency [20]

ClC(Cl)c1ccccc1
inactive: Potency [1] | Potency [2] | Potency [3] | Potency [4] | outcome [5] | Potency [6] | Potency [7] | outcome [8] | outcome [9] | outcome [10] | Potency [11] | outcome [12] | Potency [13] | outcome [14] | Potency [15] | Potency [16] | Potency [20]

Cc1cc(O)ccc1Cl
inactive: Potency [1] | Potency [2] | Potency [3] | Potency [4] | outcome [5] | Potency [6] | Potency [7] | outcome [8] | outcome [9] | outcome [10] | Potency [11] | outcome [12] | Potency [13] | outcome [14] | Potency [15] | Potency [16] | max activation [17] -2.1% | Potency [18] | Potency [19] | Potency [20]

Cc1cccc(N)c1C
active: Potency [16] 61.1 µM
15.9 µM (active) and inactive: Potency [2]
inactive: Potency [1] | Potency [3] | Potency [4] | outcome [5] | Potency [6] | Potency [7] | outcome [8] | outcome [9] | outcome [10] | Potency [11] | outcome [12] | Potency [13] | outcome [14] | Potency [15] | Potency [20]

O=C(O)CCCc1ccc(N(CCCl)CCCl)cc1
54.7 µM (active) and inactive: Potency [15]
active: Potency [13] 34.5 µM and 21.7 µM and 21.1 µM
inactive: Potency [1] | Potency [2] | Potency [3] | Potency [4] | outcome [5] | Potency [6] | Potency [7] | outcome [8] | outcome [9] | outcome [10] | Potency [11] | outcome [12] | outcome [14] | Potency [16] | Potency [20]

COc1nc(NC(C)C)nc(NC(C)C)n1
inactive: Potency [1] | Potency [2] | Potency [3] | Potency [4] | outcome [5] | Potency [6] | Potency [7] | outcome [8] | outcome [9] | outcome [10] | Potency [11] | outcome [12] | Potency [13] | outcome [14] | Potency [15] | Potency [20]
active: Potency [16] 30.7 µM and 54.5 µM

O=P1(NCCCl)OCCCN1CCCl (configuration not stated)
inactive: Potency [1] | Potency [2] | Potency [3] | Potency [4] | outcome [5] | Potency [6] | Potency [7] | outcome [8] | outcome [9] | outcome [10] | Potency [11] | outcome [12] | Potency [13] | outcome [14] | Potency [15]

C=CC#N
inactive: Potency [1] | Potency [2] | Potency [3] | Potency [4] | outcome [5] | Potency [6] | Potency [7] | outcome [8] | outcome [9] | outcome [10] | Potency [11] | outcome [12] | Potency [13] | outcome [14] | Potency [15] | Potency [16] | Potency [20]

CN(C)C(=O)Cl
inactive: Potency [1] | Potency [2] | Potency [3] | Potency [4] | outcome [5] | Potency [6] | Potency [7] | outcome [8] | outcome [9] | outcome [10] | Potency [11] | outcome [12] | Potency [13] | outcome [14] | Potency [15] | Potency [16] | Potency [20]
